Test results published in ChEMBL document CHEMBL3988442, “University of Dundee, Small-Polar-MMV Screening Library” (2021).
Among all 48,000 compounds or so, about 13,000 (27%) showed an effect of 50% or more. The list shows a part of the results.

The molecules below were run on Wolbachia pipientis (assay: Anti-Wolbachia Cell-Based Screen). Settings: 5 µM.
Assay type: functional
Design: scale not given: in the data most compounds retested in dose-response had high values

First: CC(C)NS(=O)(=O)c1cc(C(=O)O)cc(-c2ccc(CN(C)C)cc2)c1
Second: CCc1ccc(C(C)NC(=O)CCc2nc(-c3nnc[nH]3)no2)cc1 (centres undefined)
The “Percent Effect” value of the first is lower: -14.22% for the first, 0.9549% for the second.

Going from `Cc1cc(CNC(=O)Nc2ccc(C(=O)NC3CC3)cc2)no1` to `COc1cc(NC(=O)NC2CC2)ccc1N1CCOC1=O`, the “Percent Effect” value falls from 1.867% to -6.648%.

First: CC(=O)NCCC1CCCCN1C(=O)c1cccc(CCC(C)(C)O)c1 (centres undefined)
Second: CC(C)(O)CCc1cccc(C(=O)N2CCC[C@H]2CN2CCCC2)c1
The “Percent Effect” value of the first is lower: 90.48% for the first, 96.29% for the second.

Compared with `CC(C)(O)CCc1cccc(C(=O)NCCC2CCOC2)c1` (centres undefined), `CC(C)(O)CCc1cccc(C(=O)N2CCC3(CCO3)CC2)c1` is higher in “Percent Effect” value: -27.94% for the first, 8.25% for the second.

Going from `CO[C@H]1C[C@@H](O)C12CCN(C(=O)c1cccc(CCC(C)(C)O)c1)CC2` to `CC(C)(O)CCc1cccc(C(=O)N2CCC3(CCOCC3)CC2)c1`, the “Percent Effect” value falls from -1.029% to -3.198%.

Going from `CCc1nnc(SCC(=O)Nc2cc(C(C)(C)C)nn2C)[nH]1` to `CS(=O)(=O)c1nnc(NC(=O)CCc2cc(F)ccc2F)[nH]1`, the “Percent Effect” value falls from -3.815% to -16.39%.

First: CCOc1cc(CN2CCCC2)ccc1Oc1cccc(C#N)n1
Second: Cc1ccnc(NCc2cccc(OCCN3CCOCC3)c2)n1
The “Percent Effect” value of the first is lower: -4.025% for the first, 10.24% for the second.

Going from `COc1cc(CNC(=O)NCc2c(C)cc(C)[nH]c2=O)ccc1C` to `COc1ccc(C(C)(C)C(=O)NCc2n[nH]c(=O)[nH]2)cc1`, the “Percent Effect” value falls from 1.509% to -12.5%.

First: CC(C)(C)N1CC(c2ncc(-c3ccc4c(c3)OCCO4)[nH]2)CC1=O (centres undefined)
Second: COCc1cnc2n1CCN(C(=O)c1cc3cc(Cl)ccc3o1)C2C (centres undefined)
The “Percent Effect” value of the first is lower: -4.995% for the first, 1.755% for the second.

Compared with `CNc1ncc(-c2csc(NC(=O)C[C@H]3COCCN3)n2)cn1.Cl`, `CC(C)Nc1ncc(-c2csc(NC(=O)C[C@H]3COCCN3)n2)cn1` is lower in “Percent Effect” value: 71.35% for the first, 64.22% for the second.

First: Cc1nsc(NC(=O)NC2CCCOC2)n1 (centres undefined)
Second: Cl.Nc1ncc(-c2csc(NC(=O)C[C@H]3COCCN3)n2)cn1
The “Percent Effect” value of the first is lower: -39.42% for the first, 103.3% for the second.

First: O=C(CC1COCCN1)NCCc1nc(Cc2ccccc2)no1 (centres undefined)
Second: O=C(CC1COCCN1)NCCc1noc(-c2ccccc2)n1 (centres undefined)
The “Percent Effect” value of the first is higher: 18.61% for the first, -6.645% for the second.

First: O=C(CC1COCCN1)NCCc1nc(-c2ccccn2)no1 (centres undefined)
Second: Cc1ccc(CN2CCNC(=O)C2CC(=O)NCc2n[nH]c(C)n2)cc1 (centres undefined)
The “Percent Effect” value of the first is lower: -14.35% for the first, 3.294% for the second.

Compared with `CCNC(=O)NCc1cnn(-c2ccc(F)cc2F)c1`, `O=C(CSC1=NS(=O)(=O)c2cc(F)ccc2N1)c1ccc(Cl)cc1` is higher in “Percent Effect” value: -2.386% for the first, 4.147% for the second.

Going from `Cc1cc(CC(=O)NCC(O)c2ccc(OC(F)F)cc2)n[nH]1` (centres undefined) to `Cc1n[nH]cc1CNCc1cccc(OCC(F)(F)F)c1.Cl`, the “Percent Effect” value falls from -1.889% to -11.93%.

Compared with `Cc1ccccc1-c1noc(CNc2ccc(F)cc2OCCO)n1`, `O=C(CSC1=NS(=O)(=O)c2cc(F)ccc2N1)c1ccccc1` is higher in “Percent Effect” value: 17.52% for the first, 100.3% for the second.

Compared with `CS(=O)(=O)c1ccc(CN2C[C@@H]3OCC(=O)N(CC(N)=O)[C@@H]3C2)cc1`, `CN(C)c1ccc(CC(=O)N2C[C@H](C3CC3)[C@@H](N)C2)cc1` is lower in “Percent Effect” value: 4.5% for the first, -4.487% for the second.

Compared with `CCS(=O)(=O)N1C[C@@H](c2ccccc2)[C@@]2(CCNC2=O)C1`, `CCCS(=O)(=O)N1C[C@@H](c2ccccc2)[C@@]2(CCNC2=O)C1` is higher in “Percent Effect” value: 107.9% for the first, 108.5% for the second.

Compared with `O=C1NCC[C@]12CN(Cc1ccco1)C[C@H]2c1ccccc1`, `Cc1ccc(CN2C[C@@H](c3ccccc3)[C@@]3(CCNC3=O)C2)o1` is higher in “Percent Effect” value: 13.69% for the first, 33.3% for the second.

Going from `O=C(c1cnccn1)N1C[C@@H](c2ccccc2)[C@@]2(CCNC2=O)C1` to `CC1c2ncc(Cn3cncn3)n2CCN1C(=O)c1ccccn1` (centres undefined), the “Percent Effect” value rises from -14.79% to 114.5%.

First: COc1ccc2c(c1)s/c(=N\C(=O)CSCC(=O)Nc1nccs1)n2C
Second: CCNC(=O)NC(=O)C(C)N1CCCc2cc(OC)ccc2C1 (centres undefined)
The “Percent Effect” value of the first is lower: -4.566% for the first, -0.429% for the second.

First: N#CCCN(CC1CC1)S(=O)(=O)c1cccc(Cl)c1
Second: OC(CN1CCN(CC2CC2)CC1)c1ccc(Br)cc1 (centres undefined)
The “Percent Effect” value of the first is lower: -14.4% for the first, 16.18% for the second.

Going from `CC(=O)c1cccc(-c2c[nH]c(C)n2)c1` to `Cc1nc(C(NC(=O)c2cc(C(C)C)[nH]n2)c2ccccc2)n[nH]1` (centres undefined), the “Percent Effect” value rises from -8.634% to -6.911%.

Going from `O=c1[nH]nc(CNCc2ccc(OC34CCCN(CC3)C4)cc2)[nH]1` (centres undefined) to `Cc1nc(CNCc2ccc(OC34CCCN(CC3)C4)cc2)n[nH]1` (centres undefined), the “Percent Effect” value rises from 93.23% to 103.3%.

Compared with `COCCN1CCCC(O)(CN2CCN(c3ccncc3C)CC2)C1=O` (centres undefined), `Cc1cnccc1CNCc1ccc(OC23CCCN(CC2)C3)cc1` (centres undefined) is higher in “Percent Effect” value: -3.963% for the first, 106.9% for the second.

Going from `Cc1nc(CNCc2cccc(OC34CCCN(CC3)C4)c2)n[nH]1` (centres undefined) to `CCN1CCCC(O)(CNCc2ccncc2)C1` (centres undefined), the “Percent Effect” value falls from 113.3% to 6.912%.

Compared with `CC(C)CC(O)C1CCN(Cc2ccc(N(C)C)nc2)CC1` (centres undefined), `COCc1cnc2n1CCN(C(=O)C1=CCCCC1)C2C` (centres undefined) is lower in “Percent Effect” value: 7.143% for the first, 2.775% for the second.

Compared with `CCC(CO)N(Cc1ccccn1)C(=O)c1cccc(C#N)c1` (centres undefined), `CNS(=O)(=O)c1ccc(CNC(=O)Nc2ccccn2)s1` is higher in “Percent Effect” value: -13.95% for the first, -5.463% for the second.

Going from `CC1c2ncc(Cn3cncn3)n2CCN1C(=O)c1cscn1` (centres undefined) to `CC1c2ncc(Cn3cncn3)n2CCN1C(=O)c1ccsc1` (centres undefined), the “Percent Effect” value rises from 89.1% to 106%.

First: CC1c2ncc(Cn3cncn3)n2CCN1C(=O)Cc1cccs1 (centres undefined)
Second: CN1CCN(Cc2cnc3n2CCN(C(=O)c2cscn2)C3)CC1
The “Percent Effect” value of the first is lower: -8.694% for the first, 22% for the second.

Going from `CCN1CC(Oc2ccc(Cl)cc2)=NC(SCC(=O)c2ccccc2)=N1` to `O=C(CSC1=NS(=O)(=O)c2cc(Cl)ccc2N1)c1ccccc1`, the “Percent Effect” value rises from 3.791% to 112.7%.

First: O=C(CN1C(=O)c2ccccc2CS1(=O)=O)c1ccc(Cl)cc1
Second: Cc1nc(COC[C@H]2CC[C@H]3[C@H](CCN3c3ncccn3)O2)cs1.O=C(O)C(F)(F)F
The “Percent Effect” value of the first is lower: -11.99% for the first, -1.05% for the second.
